# Screens deposited in PubChem BioAssay by National Center for Advancing Translational Sciences (NCATS).
# S-ASM inh: blocks human secretory acid sphingomyelinase; hit rate 0.006% among 340,000; placental ASM, HMU-PC fluorogenic substrate, 60 min; Potency, µM (titrated, usually from 57.5 µM), for inactives: at the highest dose activity change, negative = inhibition, actives largely listed as inhibitors; also: potency is read from the fitted curve at half-maximal effect
# Target sequence (P17405 47-631 limits assumed): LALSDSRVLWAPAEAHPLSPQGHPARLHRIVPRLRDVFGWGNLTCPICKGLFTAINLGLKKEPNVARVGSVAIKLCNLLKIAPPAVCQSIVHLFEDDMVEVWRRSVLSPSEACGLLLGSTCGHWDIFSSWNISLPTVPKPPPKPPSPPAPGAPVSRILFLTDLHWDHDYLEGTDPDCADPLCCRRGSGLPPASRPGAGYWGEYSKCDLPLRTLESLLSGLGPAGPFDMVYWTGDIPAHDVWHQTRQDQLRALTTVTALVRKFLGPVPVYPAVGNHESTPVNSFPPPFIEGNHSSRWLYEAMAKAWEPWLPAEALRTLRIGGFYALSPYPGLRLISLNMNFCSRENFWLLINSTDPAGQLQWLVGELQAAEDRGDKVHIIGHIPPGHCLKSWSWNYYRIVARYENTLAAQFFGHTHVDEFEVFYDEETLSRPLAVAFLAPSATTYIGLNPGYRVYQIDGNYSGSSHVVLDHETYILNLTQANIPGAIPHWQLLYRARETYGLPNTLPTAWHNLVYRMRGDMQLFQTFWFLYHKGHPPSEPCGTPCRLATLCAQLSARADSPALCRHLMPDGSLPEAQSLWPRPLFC
#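 HMU-PC0 cleavage (9 uM final) by human placental ASM, 60 min at 37 °C following 10 min compound exposure at RT; stopped at pH 10, fluorescence Ex 386/Em 447 nm.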
# SW480 rerep: inducers of DNA re-replication in SW480 colon cancer cells; SW480 DNA re-replication, Hoechst DNA content imaging, 48 h; Potency, µM (doses to about 46.1 µM), for inactives: top-dose re-replication activation, actives largely listed as activators; hit rate 1.8% among 340,000; also: potency is read from the fitted curve at half-maximal effect; % of control where 0% means no effect; nearly all actives have a fitted effect of over 55% in size
#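 DNA re-replication was detected as more nuclei of elevated Hoechst intensity after 48 hr exposure to compound (23 nL pinned per well of 250 cells).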
# KB-3-1 cytotox: KB-3-1 parental cell cytotoxicity; KB-3-1 viability, CellTiter-Glo ATP luminescence, 72 h; Potency, µM (highest dose often 46.1 µM), hits mostly cytotoxic; hit rate 1.4% among 400,000; AID 1347075; also: potency is read from the fitted curve at half-maximal effect; % is scaled to controls: 0 for no effect and ±100 for the full control effect; nearly all actives have a fitted effect of over 60% in size
#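 Using CellTiter-Glo luminescence, growth of non-resistant KB-3-1 adenocarcinoma cells is assessed 72 h after pin-tool compound addition at 37 °C. Normalized responses across the concentration series yield fitted curves.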
# KB-V1 cytotox: kills drug-selected multidrug resistant KB-V1 cells. KB-V1 MDR cells viability, CellTiter-Glo, 72 h. Potency, µM (series often up to 46.1 µM), actives largely listed as cytotoxic. hit rate 3.4% among 400,000; also: potency is read from the fitted curve at half-maximal effect; % is scaled to controls: 0 for no effect and ±100 for the full control effect; nearly all actives have a fitted effect of over 60% in size
#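 Potencies derive from concentration-effect curves fitted to normalized luminescence (CellTiter-Glo) of KB-V1 cells treated for 72 h at 37 degrees C in phenol-red-free DMEM containing 10% FBS.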
# Giardia killer: kills Giardia lamblia; hit rate 0.15% among 340,000; Giardia lamblia trophozoite viability; activity change, % at 7.66 µM, hits read low; in the data active = activity change below about -80%; inconclusive = between about -30% and that limit;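 also: parasites exposed to compound for two days anaerobically before the ATP read; % is scaled to controls: 0 for no effect and ±100 for the full control effect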
#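 Giardia trophozoites, 100 cells per well, were exposed to compounds for 48 hrs at 37 deg C under anaerobic conditions; viability was then read as ATP content by bioluminescence after 15-30 min at room temperature.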
# MCF10A rereplic: DNA re-replication induction in MCF 10a cells; MCF 10A DNA re-replication, Hoechst nuclear intensity, 48 h; Potency, µM (top dose mostly 46.1 µM), without a hit: top-dose activity, positive = re-replication, most hits filed as activators; hit rate 2.9% among 350,000; also: potency is read from the fitted curve at half-maximal effect; % of control where 0% means no effect; nearly all actives have a fitted effect of over 50% in size
# The depositor's hits bear a star; i = inactive; ? = inconclusive; . = no result given; ! = not active in a repeat; [ ] = remark or other dose. The list is not random: actives were taken first. Their share in the collection is about 6.9%. Unless noted, calls follow the shape of the dose curve; as a rule, active = well fitted curve in the direction sought with a large enough effect; inconclusive = small, poorly fitted or top-dose-only effect, or another doubt; inactive = no such curve, though single readings can be large; an effect the other way counts as inactive or inconclusive.
SMILES,S-ASM inh,SW480 rerep,KB-3-1 cytotox,KB-V1 cytotox,Giardia killer,MCF10A rereplic
O=C(O)/C(=C\c1cccc(OCc2ccccc2)c1)c1ccc(F)cc1,0%,-2%,i,i,-3,2%
C[C@H](NC(=O)c1nc[nH]c1C(=O)N1CCN(C(=O)OC(C)(C)C)CC1)C(=O)OC(C)(C)C,2%,-6%,i,i,-5,?
O=C(COC(=O)C1COc2ccccc2O1)Nc1ccccc1OC(F)F (configuration not stated),-1%,-7%,i,i,0,6%
O=C(C[N+]1(CC(O)c2ccccc2)CCCCC1)c1ccccc1 (configuration not stated),.,.,i,i,.,.
COc1cc(/C=C(\C#N)c2ccccn2)cc(OC)c1O,-7%,?,7.3µM*,?,5,?
CC(NC(=O)C(Cc1ccccc1)N1C(=O)C2C3CCC(C3)C2C1=O)c1ccccc1 (configuration not stated),1%,1%,i,7.3µM*,-17,-2%
O=C(NCc1ccccc1Cl)C1CCCN(C(=O)c2cnn(-c3ccccc3)c2-n2cccc2)C1 (configuration not stated),.,.,i,i,.,.
O=C(CN1C(=O)COc2ccccc21)N(Cc1ccccc1)Cc1ccccn1,-6%,1%,i,15µM*,-21,-3%
O=C1NC(c2ccccc2Cl)Nc2ccccc21 (configuration not stated),103%,16µM*,?,?,-11,?
Cc1ccc(NC(=O)Cn2c(/C=C/c3ccccc3)nc3ccccc32)cc1C,124%,?,i,?,7,16µM*
CC(=O)c1c(C(C)=O)c(C)n(-c2cccc([N+](=O)[O-])c2)c1C,1%,-2%,i,i,5,4%
CCOC(=O)Cc1c(C)c2ccc(N(CC)CC)cc2oc1=O,i,15µM*,i,?,9,18µM*
COc1cccc(C(=O)C(C#N)=C(SC)SC)c1,4%,?,i,i,10,?
CN(C)CCCN(C(=O)c1cc2cc([N+](=O)[O-])ccc2s1)c1nc2cc3c(cc2s1)OCCO3,-15%,10µM*,?,18µM*,?,?
O=C(CSc1nc2ccccc2[nH]1)Nc1c(F)c(F)c(F)c(F)c1F,-1%,-10%,i,i,23,29%
O=S(=O)(c1ccc(Cl)cc1)N1CCN(c2nc(-c3cccc(Br)c3)nc3ccccc23)CC1,.,.,.,.,3,.
CCOCCCn1c(=NC(C)=O)c(C#N)cc2c(=O)n3cccc(C)c3nc21,i,13µM*,i,?,24,?
CCCCc1c(-c2ccccc2OC)ncn1CCc1ccccc1Cl,.,.,?,18µM*,.,.
COc1ccc(N(CC(=O)Nc2ccc3c(c2)OCO3)S(=O)(=O)c2ccccc2)cc1,-4%,-11%,i,i,-17,-1%
CCN(CC)c1ccc(C2NC(=O)c3ccccc3N2)cc1 (configuration not stated),43%,10µM*,4.1µM*,2.3µM*,-86*,5.8µM*
CCc1nnc(NC(=O)CSc2ccc(-c3nc4ccccc4[nH]3)cn2)s1,3%,8%,i,i,1,9%
O=C(CN1C(=O)c2cccc3cccc(c23)C1=O)NCCN1CCOCC1,3%,-9%,i,i,-7,1.8µM*
O=C(Nc1ncnc2nc[nH]c12)c1ccccc1,.,.,?,i,16,.
CCCCCc1c(-c2ccc(Br)cc2)ncn1CCc1ccccc1OC,.,.,?,16µM*,.,.
COc1ccc(-n2ccnc(NCc3cccs3)c2=O)cc1OC,.,.,i,i,.,.
SMILES,S-ASM inh,SW480 rerep,KB-3-1 cytotox,KB-V1 cytotox,Giardia killer,MCF10A rereplic
C=CCn1c(SCC(=O)NC2CCCCC2)nnc1-c1ccc(OC)cc1,1%,-8%,i,4.1µM*,-5,-38%
CN(C)C(=O)CCSc1nnc(-c2ccco2)o1,1%,-14%,i,i,-16,-1%
CC(C)c1ccc(/C=c2\sc3n(c2=O)C(N)=C(C#N)C(c2ccc(C(C)C)cc2)C=3C(N)=O)cc1 (configuration not stated),-3%,?,?,i,2,1.3µM*
Cc1cc(N2CCOCC2)nc2ccc(NC(=S)NC(C)C)cc12,142%,-11%,i,i,23,23µM*
O=C(NCc1ccccc1)c1nc(-c2ccc(Cl)cc2)n2c1CCCCC2,.,.,i,?,.,.
CCCc1cc(NCCCCO)n2c(nc3ccccc32)c1C#N,i,20%,i,23µM*,16,17%
O=C(COC(=O)c1cc([N+](=O)[O-])ccc1NCCO)NCc1cccs1,0%,-40%,i,i,6,0.65µM*
C=CC(=O)Nc1cccc(Oc2ccnc(Nc3ccc(N4CCN(C)CC4)cc3)n2)c1,-3%,?,?,i,-2,18µM*
CCN(CC)C(=O)CN1C(=O)C2(OCC(C)(c3ccccc3)CO2)c2ccccc21 (configuration not stated),-2%,10%,i,i,7,-2%
N#Cc1ccccc1CSc1nnc2ccc3ccccc3n12,.,.,i,i,.,.
Cc1cc(/C=C(\C#N)C(=O)NCC2CCCO2)c(C)n1-c1ccc(Cl)cc1 (configuration not stated),10%,-13%,i,4.1µM*,4,3%
COc1ccc(NC(=O)NNC(=O)c2ccc3ccccc3c2)cc1OC,0%,0%,i,i,6,2%
O=C(COc1ccccc1)NNc1c2ccccc2nc2ccccc12,-1%,-1%,i,18µM*,18,22%
COC(=O)c1ccccc1NC(=O)CSc1nc2ccccc2nc1Cc1ccccc1OC,.,.,i,?,.,.
CC(C)(C)OC(=O)N1CCC(c2c(C(=O)N3CCN(c4ccccc4F)CC3)cnn2C(C)(C)C)CC1,.,.,i,i,.,.
C(=C\c1nc2ccccc2s1)/c1ccc2c(c1)OCO2,.,.,?,i,.,.
CC(C)Nc1oc(Cc2cccc3ccccc23)nc1C#N,-2%,-5%,i,16µM*,-6,18%
